The list is not random: actives were taken first. Their share in the collection is about 9.2%.
NPC1 promoter act – activators of NPC1 promoter | Huh7 NPC1 promoter luciferase reporter, 24 h | Potency, µM (titrated, usually from 9.22 µM), most hits filed as activators | actives 2.4% (n = 320,000); note: nearly all actives have a fitted effect of over 60% in size
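Cells: Huh7 expressing luciferase under the NPC1 promoter, 1500/well. Seeded 2 h, compound added, incubated 24 h at 37 °C. Luciferase reagent, 10 min ambient, then luminescence.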
Rab9 promoter act – activates the Rab9 promoter; Huh7 Rab9 promoter-luciferase reporter, luminescence, 24 h; Potency, µM (titrated, usually from 9.22 µM), hits mostly activators; actives 2.8% (n = 320,000); note: nearly all actives have a fitted effect of over 60% in size
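Cells were plated at 1500 per well in reduced-serum medium with 10% FBS and left 2 h. Compound in DMSO was then added for 24 h at 37 °C. Reporter signal was read by luminescence after 10 min with luciferase detection reagent.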
FLuc counter – firefly luciferase modulation, counter-screen for miR-21 project | actives 6.9% (n = 360,000) | purified FLuc, Km substrates, luminescence inhibition | P08659 | Potency, µM (doses to about 57.5 µM), most hits filed as inhibitors; note: nearly all actives have a fitted effect of over 55% in size
Target sequence (P08659 whole entry, looked up): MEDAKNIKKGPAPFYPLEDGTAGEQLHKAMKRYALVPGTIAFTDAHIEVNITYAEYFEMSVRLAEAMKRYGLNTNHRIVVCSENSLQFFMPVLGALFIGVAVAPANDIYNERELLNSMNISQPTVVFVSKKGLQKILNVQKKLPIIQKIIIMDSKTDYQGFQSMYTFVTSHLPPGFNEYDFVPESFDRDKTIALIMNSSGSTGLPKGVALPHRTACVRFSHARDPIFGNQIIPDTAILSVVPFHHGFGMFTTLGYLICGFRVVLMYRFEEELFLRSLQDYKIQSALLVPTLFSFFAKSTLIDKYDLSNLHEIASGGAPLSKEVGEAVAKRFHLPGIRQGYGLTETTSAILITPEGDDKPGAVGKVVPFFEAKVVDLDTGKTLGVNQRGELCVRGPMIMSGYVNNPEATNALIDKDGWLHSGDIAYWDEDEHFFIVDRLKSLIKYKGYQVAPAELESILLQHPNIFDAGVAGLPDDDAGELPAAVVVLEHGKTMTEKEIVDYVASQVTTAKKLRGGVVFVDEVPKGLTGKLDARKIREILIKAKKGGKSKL
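Biochemical qHTS of compounds, final roughly 60 µM downward over six points, against 10 nM purified firefly luciferase using Km concentrations of substrates (10 uM D-luciferin, 10 uM ATP) in Tris acetate pH 7.5 buffer; luminescence output.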
SMN2 splice enh – SMN2 splice variant enhancement | HEK293 SMN2-luciferase splicing reporter, luminescence, 30-36 h | Potency, µM (top dose mostly 46.1 µM), most hits filed as activators | actives 2.8% (n = 210,000); note: nearly all actives have a fitted effect of over 55% in size
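HEK293 cells carry an SMN2 minigene-luciferase reporter in which exon 7 inclusion puts luciferase in frame. Cells were seeded at 2000 cells/well, attached for 10-12 hours, then exposed to compounds for 30-36 hours at 37C before ONE-Glo luminescence.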
ELG1 DNA repair – blocks ELG1-dependent DNA repair in HEK293T cells; HEK293T ELG1-luciferase reporter, luminescence, 16 h; DNA damage induced by 5-fluorouridine; Potency, µM (top dose mostly 46.1 µM), usual class: inhibitors; actives 2.3% (n = 330,000); note: nearly all actives have a fitted effect of over 55% in size
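5-Fluorouridine DNA damage + compound/DMSO, 2,000 cells/well, 16 h, 37 °C/5% CO2. ONE-Glo, 30 min RT, luminescence. Readout = decrease in reporter signal.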
ELG1 genotox – inducers of genotoxicity in HEK293T ELG1-luciferase cells. HEK293T ELG1-luciferase reporter, luminescence, 16 h. Potency, µM (doses to about 46 µM), most hits filed as activators. actives 1.3% (n = 330,000). AID 504466; note: nearly all actives have a fitted effect of over 60% in size
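DMSO vehicle served as control against compound-treated ELG1-luciferase HEK293T cells; exposure lasted 16 hr at 37 °C and 5% CO2, followed by ONE-Glo luminescence detection after 30 min.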
A number is an active result; – = inactive; ? = inconclusive; · = not tested or not shown; ! = not active in a repeat; [ ] = remark or other dose. Calls come from the whole dose curve; as a rule, active = well fitted curve in the direction sought with a large enough effect; inconclusive = small, poorly fitted or top-dose-only effect, or another doubt; inactive = no such curve, though single readings can be large; an effect the other way counts as inactive or inconclusive.

SMILES | NPC1 promoter act | Rab9 promoter act | FLuc counter | SMN2 splice enh | ELG1 DNA repair | ELG1 genotox
O=C(NC(=S)NNC(=O)c1cccs1)c1ccccc1 | – | – | – | · | – | ?
COc1ccc(NC(=O)CCCc2nc3ccccc3c(=O)[nH]2)cc1Cl | · | · | · | · | – | –
COc1ccc(Cl)cc1NC(=O)C(=O)NCc1ccc(Cl)cc1 | · | · | – | – | · | ·
O=C(O)c1ccc(OCc2ccccc2)c(Cl)c1 | · | · | · | –[9.22 µM] | · | ·
O=C(CSc1nnc(NC(=O)c2ccccc2F)s1)NC1CCCC1 | ? | 3.16µM | 10.7µM | · | ? | –
CC(Cc1ccccc1)NC(=O)c1cc2ccccc2o1 (stereo not drawn) | 3.16µM | 2.51µM | ? | · | ? | ?
COC(=O)c1c(C)oc(C)c1S(=O)(=O)N1CCOCC1 | – | – | – | · | ? | –
CCOC(=O)c1c(C)[nH]c(C(=O)OCC(=O)Nc2sc(C(=O)N(C)C)c(C)c2C(=O)OCC)c1C | – | – | – | · | 12µM | –
Cc1ccccc1CC(=O)Nc1ccc2c(c1)CCC2 | – | – | ? | · | ? | –
COc1cccc(-c2ncc3ccccc3c2COC(=O)c2ccc(C(F)(F)F)cc2)c1 | – | – | – | · | 21µM | –
COC(=O)c1sccc1NC(=O)c1cccs1 | – | – | – | · | – | –
CCCCCC1(C(=O)OCC)CC(CSC(=N)N)OC1=O (stereo not drawn) | – | – | – | · | – | –
Cc1csc(NC(=O)CSc2nc3sc(C)c(C)c3c(=O)[nH]2)n1 | – | – | – | – | ? | –
O=C(O)c1ccc(S(=O)(=O)N(Cl)Cl)cc1 | · | · | · | – | · | ·
Cc1ccc2c(COC(=O)c3ccccc3Br)cc(=O)oc2c1 | ? | – | 2.7µM | · | ? | 15µM
CCc1cccc(OCC(=O)N(C)CC(=O)Nc2cccc(F)c2)c1 | – | – | – | · | – | –
CCc1ccc(/C=C2/SC(=S)N(CCC(=O)NCCCN3CCOCC3)C2=O)cc1 | – | – | 5.4µM | · | – | –
Cc1cccc(N2CCN(C(=O)COc3ccc4c(C)cc(=O)oc4c3C)CC2)c1C | – | – | – | · | 26µM | –
CCc1ccccc1NS(=O)(=O)c1cc(Br)cc2c1N(C(=O)C1CC1)CC2 | · | · | – | – | · | ·
Cn1cccc1/C=C1\CC(C(C)(C)C)C/C(=C\c2cccn2C)C1=O (stereo not drawn) | – | – | – | – | ? | –
c1ccc(-c2cc3nccc(-c4ccccn4)n3n2)cc1 | 2.51µM | 2.24µM | 9.53µM | · | ? | ?
CC(=O)Nc1c(C)ccc(S(N)(=O)=O)c1C | – | – | – | · | – | –
Fc1ccc(COc2ccc(C(=S)N3CCCC3)cc2)cc1 | 2.2µM | 1.3µM | 21µM | · | ? | ?
Cc1cc(C(=O)COc2cccc3cccnc23)c(C)n1C | ? | – | 16.9µM | ? | ? | –
COc1ccc(/C=C/C(=O)NC(=S)N2CCOCC2)cc1 | 3.5µM | 1.6µM | 11µM | · | ? | ?
SMILES | NPC1 promoter act | Rab9 promoter act | FLuc counter | SMN2 splice enh | ELG1 DNA repair | ELG1 genotox
Nc1nc(N)nc(-c2ccc(Cl)cc2)n1 | ? | ? | 15µM | – | ? | ?
O=C(CSc1nc(O)c(C2CCCCC2)c(=O)[nH]1)N1CCOCC1 | – | – | – | · | – | –
COc1cccc(N=Nc2ccc3cccnc3c2O)c1 | – | – | 8.5µM | · | 2.3µM | 16µM
O=C(c1ccco1)N1CCN(c2ncnc3c2[nH]c2ccccc23)CC1 | – | – | – | – | ? | –
COc1ccc(-c2nnc3sc(-c4ccco4)nn23)cc1OC | – | – | – | – | – | ?
Cc1ccc(-c2c(C)sc(=NC(=O)c3ccco3)n2C)cc1 | 1.6µM | 2.5µM | 0.95µM | ? | ? | –
Cc1ccc2c(COC(=O)C34CC5CC(CC(C5)C3)C4)cc(=O)oc2c1 | ? | 4µM | ? | – | ? | ?
Cc1c(C(=O)OC2CCC(C)CC2)[nH]c2c1C(=O)CCC2 (stereo not drawn) | 0.5µM | 0.45µM | 4.3µM | 2.5µM | ? | 2.6µM
CC(=O)NC1=C(NC2CCS(=O)(=O)C2)C(=O)c2ccccc2C1=O (stereo not drawn) | – | – | – | · | ? | –
Cc1ccc(NC(=O)C2=CN3CCS(=O)(=O)N=C3C=C2)cc1 | · | · | · | · | – | –
O=C(c1cc(C(=O)NCCc2ccccc2)c(=O)n(CCc2ccccc2)c1)c1cc(Cl)ccc1O | – | – | – | – | 23.1µM | –
O=[N+]([O-])c1cccnc1NCCc1ccccc1 | ? | 3.2µM | 11µM | · | ? | ?
COc1cccc(O)c1O | · | · | · | – | · | ·
COc1ccc(CCn2c(N)c(C(=O)NCc3ccco3)c3nc4ccccc4nc32)cc1 | – | – | – | – | 20.6µM | –
CCOC(=O)Cc1csc(NC(=S)NC(=O)c2ccc(C)cc2)n1 | – | – | 12µM | · | ? | –
N#Cc1ccsc1NC(=O)c1ccc(Cl)c([N+](=O)[O-])c1 | – | – | 6µM | · | ? | –
COc1ccc(NC(=O)c2sc(SCc3ccccc3)nc2N)cc1 | – | – | ? | – | – | –
COc1ccc(NC(=O)CCNC(=O)Cn2ccc3ccccc3c2=O)cc1OC | – | – | – | · | – | –
COc1ccc(CC(=O)NNS(=O)(=O)c2ccccc2)cc1OC | – | – | – | · | – | –
Cc1ccccc1N(CC(=O)NCC1CCCO1)C(=O)CNS(=O)(=O)c1ccc(F)cc1 (stereo not drawn) | – | – | – | · | – | –
Cc1cc(-c2csc(N)n2)c(C)n1C | – | – | – | – | – | –
COc1ccccc1-c1cc(C(=O)N2CCCC2)no1 | 2.5µM | 2µM | 7.6µM | · | ? | 2.9µM
COC(=O)C1CCN(C(=O)/C=C/c2ccc3c(c2)OCO3)CC1 | 0.794µM | 1.26µM | ? | · | ? | ?
O=C(/C=C/c1ccc(Cl)cc1)Nc1ccc(N2CCCCC2)cc1 | – | – | – | – | – | –
NC(=O)C1CCN(c2nc(-c3ccc(F)cc3)cs2)CC1 | 2.2µM! | 1.4µM! | – | · | ? | –
COc1ccccc1/C=C/c1nc(C#N)c(N(C)C)o1 | ? | ? | 7.57µM | 10µM | ? | 20.6µM
O=C(C1CCCN(S(=O)(=O)c2ccc(F)cc2)C1)N1CCCC1 (stereo not drawn) | – | – | – | – | – | –
Cn1c(=O)n(C/C=C/c2ccccc2)c(=O)c2c1nc1n2CCCN1c1ccc(F)cc1 | – | – | – | – | 23µM | –
COCCNC(=O)NC(=O)CN1CCN(C(c2ccccc2)c2ccccc2)CC1 | – | – | – | – | – | –
